These results are taken from PubChem BioAssay.

Assay [1] deals with PRMT1 (protein arginine N-methyltransferase 1). The experiment in a line: small molecules binding arginine methyltransferase PRMT1 – biochemical, small-molecule microarray, 635 nm fluorescence, primary screen (AID 1088).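 Further: binding of Prmt1 protein to compounds spotted on small-molecule microarray slides.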 The following applies: higher = more signal.
Assay [2] can be described thus: growth effects on S. cerevisiae YJM789 – YJM789 clinical isolate, OD600, 24 h, basal, primary screen (AID 1089).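 Further: growth of clinical yeast isolate S. cerevisiae YJM 789 seeded 1000 cells per well; test concentration not given here.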 Conditions: higher = more signal, called active from +8 up or from −8 down.
The nature of assay [3]: S. pombe growth modifiers, basal conditions – strain 972, OD600, 24 h, no modulator, primary screen (AID 1090).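 Further: basal condition with compound alone and no growth modifier present; test concentration not given here.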 Conditions: S. pombe 972 growth, higher = more signal, called active from +8 up or from −8 down.
The nature of assay [4]: budding yeast growth modifiers under rapamycin – strain BY4716, OD600, 96 h, primary screen (AID 1091). Further: test concentration not given here. Conditions: S. cerevisiae BY4716 + rapamycin, higher = more signal, called active from +8 up or from −8 down.
The target of assay [5] is Torsin-1A-interacting protein 2 (Homo sapiens) (UniProt Q8NFQ8). The experiment in a line: small molecules binding lysate-expressed LULL1 – cell lysate, human LULL1 lysate, 635/667 nm fluorescence, primary screen (AID 1092).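 Further: probe is lysate of COS7 cells overexpressing human LULL1; score merges per-feature 667 nm fluorescence with signal-to-noise.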 Conditions: small-molecule microarray, hLULL1 lysate binding, 635 nm fluorescence; higher = more signal.
Chain of Torsin-1A-interacting protein 2 (Homo sapiens) (Q8NFQ8 whole entry, looked up): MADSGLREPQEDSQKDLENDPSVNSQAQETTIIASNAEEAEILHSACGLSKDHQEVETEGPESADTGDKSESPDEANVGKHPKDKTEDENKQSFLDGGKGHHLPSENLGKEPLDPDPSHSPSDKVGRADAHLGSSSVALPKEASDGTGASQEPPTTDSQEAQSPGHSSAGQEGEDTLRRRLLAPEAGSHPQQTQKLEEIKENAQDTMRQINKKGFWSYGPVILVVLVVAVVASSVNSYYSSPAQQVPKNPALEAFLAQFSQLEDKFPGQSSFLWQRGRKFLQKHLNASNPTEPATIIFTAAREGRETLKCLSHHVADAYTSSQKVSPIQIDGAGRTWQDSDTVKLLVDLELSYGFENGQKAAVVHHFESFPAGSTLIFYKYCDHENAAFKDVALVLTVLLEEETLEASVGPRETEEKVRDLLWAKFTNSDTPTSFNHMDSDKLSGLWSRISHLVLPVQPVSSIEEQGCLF
Assay [6] in a line: optical density change of DRC41 E. coli – strain DRC41, OD650, 24 h, E. coli filamentation project, primary screen (AID 1093).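 Further: MC1000 strain lacking acrAB efflux and sulA so SOS filamentation is blocked; test concentration not given here.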 Conditions: E. coli DRC41 growth, higher = more signal, called active from +8 up or from −8 down.
The nature of assay [7]: probe aLefty2 binding to arrayed compounds – biochemical, biotinylated probe, 635/667 nm fluorescence, primary screen (AID 1094).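 Further: score merges spot fluorescence near 667 nm with spot signal-to-noise ratio.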 The following applies: small-molecule microarray, higher = more signal.
For assay [8], the system named is Noggin (protein binding on small-molecule microarray). The assay is described as follows: small molecules binding Noggin protein – biochemical, 635/667 nm fluorescence, primary screen (AID 1095).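 Further: score merges 667 nm feature fluorescence with signal to noise over triplicate slides.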 Conditions: 635 nm fluorescence, higher = more signal.
The target of assay [9] is Neurogenic locus notch homolog protein 3 (Homo sapiens) (UniProt Q9UM47). The experiment in a line: small molecules binding NOTCH3 protein – biochemical, 635/667 nm fluorescence, primary screen (AID 1096). The following applies: small-molecule microarray, 635 nm fluorescence, higher = more signal.
Chain of Neurogenic locus notch homolog protein 3 (Homo sapiens) (Q9UM47 whole entry, looked up): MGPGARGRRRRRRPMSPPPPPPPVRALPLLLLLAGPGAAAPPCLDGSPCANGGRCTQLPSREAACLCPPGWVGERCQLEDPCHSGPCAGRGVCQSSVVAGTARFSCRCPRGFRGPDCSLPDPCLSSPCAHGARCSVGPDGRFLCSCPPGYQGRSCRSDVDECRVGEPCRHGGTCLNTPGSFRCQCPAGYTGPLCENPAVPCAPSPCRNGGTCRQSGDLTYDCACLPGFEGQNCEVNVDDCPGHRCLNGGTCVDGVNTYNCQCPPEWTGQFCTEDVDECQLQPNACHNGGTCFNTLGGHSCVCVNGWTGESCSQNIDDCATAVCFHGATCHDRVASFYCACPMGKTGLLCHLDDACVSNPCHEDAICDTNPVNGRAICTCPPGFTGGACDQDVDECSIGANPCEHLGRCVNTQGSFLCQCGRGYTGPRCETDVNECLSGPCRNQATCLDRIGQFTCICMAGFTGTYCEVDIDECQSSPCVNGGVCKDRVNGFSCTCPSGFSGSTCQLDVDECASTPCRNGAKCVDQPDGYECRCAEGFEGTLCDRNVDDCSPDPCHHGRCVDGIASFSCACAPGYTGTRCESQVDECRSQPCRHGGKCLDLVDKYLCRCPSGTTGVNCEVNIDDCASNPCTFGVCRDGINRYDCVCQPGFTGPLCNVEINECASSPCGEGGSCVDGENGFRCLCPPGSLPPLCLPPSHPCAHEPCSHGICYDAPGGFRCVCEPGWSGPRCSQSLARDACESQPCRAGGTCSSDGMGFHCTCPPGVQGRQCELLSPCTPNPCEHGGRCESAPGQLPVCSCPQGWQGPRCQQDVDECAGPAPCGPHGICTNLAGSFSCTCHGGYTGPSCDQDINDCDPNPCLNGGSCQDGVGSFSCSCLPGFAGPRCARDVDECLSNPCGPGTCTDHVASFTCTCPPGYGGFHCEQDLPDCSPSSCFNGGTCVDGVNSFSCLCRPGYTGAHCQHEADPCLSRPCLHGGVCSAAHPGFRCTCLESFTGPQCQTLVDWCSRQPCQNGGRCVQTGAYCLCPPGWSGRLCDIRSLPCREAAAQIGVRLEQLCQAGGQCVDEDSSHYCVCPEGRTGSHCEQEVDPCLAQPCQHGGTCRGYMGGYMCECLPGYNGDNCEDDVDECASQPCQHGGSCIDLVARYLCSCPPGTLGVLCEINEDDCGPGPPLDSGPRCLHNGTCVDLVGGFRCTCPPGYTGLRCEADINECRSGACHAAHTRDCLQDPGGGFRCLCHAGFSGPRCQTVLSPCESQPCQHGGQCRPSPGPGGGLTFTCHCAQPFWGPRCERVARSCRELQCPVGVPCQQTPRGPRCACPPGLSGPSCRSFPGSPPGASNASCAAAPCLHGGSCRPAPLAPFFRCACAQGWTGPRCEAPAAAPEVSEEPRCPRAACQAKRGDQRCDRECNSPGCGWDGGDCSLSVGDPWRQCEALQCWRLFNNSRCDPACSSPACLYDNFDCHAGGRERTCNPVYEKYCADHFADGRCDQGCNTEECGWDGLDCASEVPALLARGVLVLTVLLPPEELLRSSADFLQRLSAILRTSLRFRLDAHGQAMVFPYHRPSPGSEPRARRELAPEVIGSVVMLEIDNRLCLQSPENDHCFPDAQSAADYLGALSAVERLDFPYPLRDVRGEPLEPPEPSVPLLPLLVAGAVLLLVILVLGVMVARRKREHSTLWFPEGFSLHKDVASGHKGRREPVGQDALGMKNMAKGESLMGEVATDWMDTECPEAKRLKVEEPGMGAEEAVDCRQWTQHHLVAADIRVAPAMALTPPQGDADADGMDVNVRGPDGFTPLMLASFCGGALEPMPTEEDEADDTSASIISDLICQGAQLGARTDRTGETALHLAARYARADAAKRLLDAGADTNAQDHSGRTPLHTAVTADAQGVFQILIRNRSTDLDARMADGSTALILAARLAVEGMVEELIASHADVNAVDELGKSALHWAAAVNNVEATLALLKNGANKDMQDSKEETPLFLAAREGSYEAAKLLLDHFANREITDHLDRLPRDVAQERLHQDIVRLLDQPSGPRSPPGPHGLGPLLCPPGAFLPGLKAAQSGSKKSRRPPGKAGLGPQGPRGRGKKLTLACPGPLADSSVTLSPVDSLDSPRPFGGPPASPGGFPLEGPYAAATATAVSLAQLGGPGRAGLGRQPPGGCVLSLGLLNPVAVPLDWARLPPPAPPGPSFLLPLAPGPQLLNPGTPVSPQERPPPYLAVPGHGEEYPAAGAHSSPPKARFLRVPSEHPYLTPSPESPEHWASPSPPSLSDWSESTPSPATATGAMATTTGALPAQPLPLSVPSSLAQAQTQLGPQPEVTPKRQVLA
A short description of assay [10]: probe aEGFR binding to arrayed compounds – biochemical, biotinylated probe, 635/667 nm fluorescence, primary screen (AID 1097).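 Further: probe is a biotinylated anti-EGFR antibody binding compounds printed on slides; score combines fluorescence near 667 nm and signal to noise of each spot.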 The following applies: small-molecule microarray, higher = more signal.

SMILES strings stand for the structures. The source made the active and inactive calls.

On to `O=C(N1CCOCC1)[C@@]1(CCS(=O)(=O)c2ccccc2)COC(c2ccc(OCCCO)cc2)=N1`, for which the composite z-score in assay [1] is 0.988; in assay [5], 3.18; in assay [7] it was -0.139; in assay [8] it was 0.0307; in assay [9] it was 0.0961; in assay [10] it was -0.174. For the same compound, the z-score in [2] is 0.0962 (inactive); in assay [3], 0.365 (inactive); in assay [4] it was -0.408 (inactive); in assay [6], 1.01 (inactive).

On to `CCC[C@@H]1C[C@@]1(CCC)[C@@H](NC(=O)c1cccs1)c1ccc(Cl)cc1`, for which the composite z-score is 0.0333 in [1]; 1.4 in [5]; 0.0395 in assay [7]; -1.87 in assay [8]; -0.118 in assay [9]; -0.435 in assay [10]. Also, the z-score was -0.5 (inactive) in assay [2], -3.76 (inactive) in assay [3], -0.454 (inactive) in assay [4] and 0.102 (inactive) in assay [6].

Take `COCCOC(=O)N1C(=O)[C@@]2(c3cc(C#CCNC(N)=O)ccc31)[C@H](c1ccc(OCCO)cc1)N1[C@H](c3ccccc3)[C@H](c3ccccc3)OC(=O)[C@H]1[C@@H]2C(=O)N1CCN(c2ncccn2)CC1`: the composite z-score in assay [1] is 1.43; in assay [5] it was 2.1; in assay [7], 0.456; in assay [8], 1.35; in assay [9] it was 1.1; in assay [10], -0.0424. Also, the z-score in [2] is 1.22 (inactive); in assay [3] it was 0.423 (inactive); in assay [4] it was 4.72 (inactive); in assay [6] it was 0.338 (inactive).

With `COCCCNC(=O)[C@@H]1c2ccccc2C(=O)N(c2ccc(C)cn2)[C@H]1c1ccc(CO)cc1`, the composite z-score in [1] is -0.0842; in assay [5] it was 0.674; in [7], 0.0748; in assay [8] it was -1.73; in [9] it was -0.502; in assay [10] it was -0.379. Moreover, the z-score in assay [2] is 0.331 (inactive); in assay [3], -1.18 (inactive); in assay [4], -0.19 (inactive); in assay [6] it was -2.29 (inactive).

Regarding `C=CC[C@@]1(C(=O)NCCN2CCOCC2)N=C(c2ccc(OCCCO)cc2)O[C@@H]1c1ccccc1`, the composite z-score turned out to be 1.54 in [1]; 3.01 in assay [5]; 0.0634 in assay [7]; 2.08 in assay [8]; 0.625 in [9]; 0.0149 in [10]. Moreover, the z-score in assay [2] is 0.305 (inactive); in assay [3], 0.132 (inactive); in assay [4] it was 0.33 (inactive); in assay [6], 0.0348 (inactive).

With `CCCc1cc2c(n1Cc1ccc(OC)cc1)C(C)C1CN(C(=O)c3ccccc3)C(C)(C(=O)OC)C21` (stereo not given), the composite z-score in assay [1] was 1.34; in [5], 3.37; in assay [7], 0.8; in [8], -0.758; in assay [9], 1.05; in assay [10], 0.389. In addition, the z-score in [2] was 0.461 (inactive); in assay [3] it was 0.815 (inactive); in [4], 1.64 (inactive); in [6], -1.21 (inactive).

As to `C[C@@H]1ON(c2ccccc2)[C@H](c2ccccc2)[C@H]1C(=O)N1C(=O)OC[C@H]1Cc1ccccc1`, the composite z-score in assay [1] is 1.3; in assay [5], 0.786; in assay [7], -0.166; in [8], 0.405; in assay [9] it was 0.826; in assay [10], -0.0549. The z-score in assay [2] is 0.713 (inactive); in assay [3], -0.451 (inactive); in [4] it was 0.125 (inactive); in assay [6], 0.547 (inactive).

Take `COCCOC(=O)N1C(=O)[C@@]2(c3cc(C#CCCO)ccc31)[C@H](C(=O)NC[C@H](O)c1ccccc1)[C@H]1C(=O)O[C@H](c3ccccc3)[C@H](c3ccccc3)N1[C@@H]2c1ccccc1OCCO`: the composite z-score in assay [1] was 1.53; in assay [5] it was 2.62; in assay [7], -0.0437; in assay [8] it was 1.42; in [9] it was 1.07; in assay [10], 0.13. The z-score in assay [2] was 1.06 (inactive); in assay [3], 0.578 (inactive); in assay [4] it was 2.4 (inactive); in assay [6], 0.636 (inactive).

`O=C(NCc1ccccc1)[C@]1(Cc2ccccc2)N=C(c2ccc(OCCCO)cc2)O[C@@H]1c1ccccc1`: the composite z-score was 0.882 in assay [1]; 2.68 in [5]; 0.0609 in assay [7]; -0.102 in assay [8]; 0.256 in assay [9]; 0.676 in assay [10]. Also, the z-score is 1.83 (inactive) in assay [2], 1.26 (inactive) in [3], 18.9 (active) in assay [4] and -1.26 (inactive) in assay [6].

In the case of `C=C(/C(=C/C[C@@H](OC(C)=O)c1ccccc1OCCO)c1cnc2ccccc2c1)C(C)C`, the composite z-score is 1.4 in [1]; 0.885 in [5]; -0.178 in [7]; 1.2 in assay [8]; 0.646 in [9]; -0.0439 in [10]. The z-score in assay [2] was -0.37 (inactive); in assay [3], -1.11 (inactive); in assay [4] it was -0.449 (inactive); in [6] it was 0.575 (inactive).

`CCN(CC)c1ccc(N2CC=CC34O[C@@H]5/C=C\CCCOC(=O)C5[C@H]3C(=O)N(CCCCCO)[C@@H]4C2=O)cc1` (stereo not given in full): the composite z-score in [1] was -0.752; in [5] it was 0.45; in assay [7], -0.231; in [8], -0.873; in assay [9], -0.404; in assay [10] it was -0.216. Besides, the z-score in assay [2] is -0.177 (inactive); in [3] it was -0.691 (inactive); in [4] it was -0.624 (inactive); in [6], -0.838 (inactive).

For the compound `COC(=O)[C@@]1(Cc2ccccc2)[C@H]2c3cc(C(=O)N4CCCC4)n(Cc4ccc(OC(F)(F)F)cc4)c3C[C@H]2CN1C(=O)c1ccccc1`, the composite z-score in [1] turned out to be 0.325; in assay [5], 3.29; in [7], 0.961; in [8] it was 0.0283; in assay [9] it was 1.04; in assay [10] it was 0.647. The z-score is 1.54 (inactive) in assay [2], 1.5 (inactive) in assay [3], 3.42 (inactive) in assay [4] and -1.43 (inactive) in assay [6].

As to `CN(C)C(=O)[C@@]1(Cc2ccccc2N=[N+]=[N-])N=C(c2ccc(OCCCO)cc2)O[C@H]1c1ccccc1N=[N+]=[N-]`, the composite z-score in assay [1] was determined as 1.56; in assay [5], 2.87; in assay [7], 0.505; in [8], 0.126; in assay [9], 1.06; in assay [10], 0.387. For the same compound, the z-score in assay [2] was 0.506 (inactive); in assay [3] it was -2.68 (inactive); in [4], 3.01 (inactive); in assay [6], 0.239 (inactive).

In the case of `C=CCOc1ccc([C@@H]2CC=C(C(=O)OCC)[C@H](c3cccc(Br)c3)N2S(=O)(=O)c2ccc(C)cc2)cc1`, the composite z-score in assay [1] was -0.227; in assay [5], 0.652; in assay [7], 0.049; in [8], -0.351; in assay [9] it was -0.32; in assay [10] it was -0.0456. Further, the z-score is -2.1 (inactive) in [2], -0.493 (inactive) in assay [3], 0.196 (inactive) in [4] and -0.372 (inactive) in assay [6].
